This is a sample that favours compounds with a hit; in the whole collection about 3.3% have one here.
Efflux pump inh: inhibitors of Candida efflux pumps in yeast, primary screen, S. cerevisiae, Nile Red, multiplex | AID 485275, 2010 | S. cerevisiae Candida pump triplex | 330,000 compounds, 0.44% hits | inhibition, % at 10 µM;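 active = plate passing quality check with inhibition over a set limit, or well fluorescence over plate mean plus 4 SD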;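 note: Nile Red retained in pooled yeast measured as flow cytometry median fluorescence; 0% = buffer negative control and 100% = Enniatin B positive control; higher means more Nile Red kept so more efflux inhibition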
PHOSPHO1 block: PubChem AID 1565. Phosphoethanolamine/phosphocholine phosphatase (Homo sapiens), Q8TCT1. recombinant PHOSPHO1, absorbance phosphatase assay. inhibition, % at 13.3 µM. 290,000 compounds, 1.1% hits; in the data active = inhibition above about 60%
Target sequence (Q8TCT1 whole entry, looked up): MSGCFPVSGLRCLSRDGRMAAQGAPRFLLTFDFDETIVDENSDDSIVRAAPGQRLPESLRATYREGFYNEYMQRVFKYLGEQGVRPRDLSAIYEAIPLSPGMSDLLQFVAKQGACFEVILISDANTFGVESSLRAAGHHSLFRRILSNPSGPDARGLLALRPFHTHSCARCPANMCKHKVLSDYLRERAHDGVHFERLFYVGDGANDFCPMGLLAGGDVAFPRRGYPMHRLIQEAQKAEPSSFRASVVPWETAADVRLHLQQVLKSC
KCC2 mod: KCC2 cotransporter modulators, thallium flux, primary screen, cell-based, HEK293 KCC2, FluoZin-2 fluorescence, MLSMR | KCC2 cells, thallium flux FluoZin-2 fluorescence | B-score of Tl+ flux slope (higher = more flux/activation; lower = inhibition) at 10 µM | 190,000 compounds, 2.2% hits;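 active = thallium flux slope and its plate-corrected score both differing from the plate sample mean at a set confidence after two filtering rounds, in either direction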;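 note: slope of fluorescence scaled to starting intensity during 10 to 20 s after thallium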
Calb FLC: C. albicans growth inhibition with fluconazole, primary screen, CaCi-2 strain, Alamar Blue fluorescence | C. albicans CaCi-2 (fluconazole-resistant clinical isolate) + fluconazole, 48 h | growth inhibition, % (concentration not given with the values) | 300,000 compounds, 0.57% hits;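 active = growth inhibition above about 58% in most replicates, limit read from the data, passing the limit was not always enough; inconclusive = exactly half the replicates above a set limit; inactive = most replicates below a set limit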;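 note: all wells also contain fluconazole at 8 µg/ml as a sub-toxic cotreatment; 0% = median of DMSO wells and 100% = median of geldanamycin control wells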
Cardio protect: cardioprotection against H2O2-induced cell death, primary screen, uHTS, H9c2 cells, ATPLite luminescence; H9c2 cardiomyocytes, H2O2 injury protection, 2 h; protection from H2O2 cell death, % at 20 µM; 360,000 compounds, 0.63% hits; AID 588492, 2011;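 active = compounds giving at least 50% protection of heart cells from peroxide-induced death in the single-dose screen, raw or plate-pattern-corrected value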;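 note: 0% = DMSO wells with peroxide and 100% = DMSO wells without peroxide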
KCC2 sec1: KCC2 modulators in sodium-free buffer, confirmation, cell-based, HEK293 KCC2, thallium flux, secondary assay; shares compounds with KCC2 mod; FluoZin2 fluorescence; hits give high values; normalised thallium flux (F/F0 slope) at 10 µM; 3,700 compounds, 15% hits; AID 1713, 2009;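 active = thallium flux slope above the same plate's solvent-only control mean plus 3 SD; inconclusive = the two replicate wells disagree; inactive = no significant difference from solvent-only control wells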
KCC2 bumet counter: thallium flux persisting under bumetanide in KCC2 cells, confirmation, counter-screen for KCC2 modulator project, cell-based, HEK293 KCC2, FluoZin2, secondary assay 3 | shares compounds with KCC2 mod | HEK293-KCC2 + bumetanide/ouabain; hits give high values | normalized thallium flux at 10 µM | 3,700 compounds, 49% hits;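 active = thallium entry rate above the same plate's blocked-transporter control wells by more than 3 SD; inconclusive = the two repeat wells disagree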;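 note: raw slope of fluorescence over initial fluorescence between 10 and 20 s after thallium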
KCC2 secondary2: KCC2 modulators without ouabain present, confirmation, cell-based, HEK293 KCC2, thallium flux, FluoZin2, secondary assay 2; shares compounds with KCC2 mod; thallium flux FluoZin2 fluorescence; actives lie on both sides; F/F0 rise rate, 10–20 s post-thallium; normalized thallium flux at 10 µM; 3,700 compounds, 23% hits; AID 1715, 2009;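 active = thallium flux slope more than 3 SD above or below the plate's solvent-only control mean, mostly below; inconclusive = the two repeat wells disagreed; inactive = no significant shift from solvent-only controls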;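 note: raw slope with 0.1% DMSO as baseline and bumetanide as block control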
HEK293 Tl flux: thallium flux modulation in parental HEK cells, confirmation, counter-screen for KCC2 modulator project, cell-based, counterscreen 1; HEK293 parental cells, thallium flux FluoZin2, ouabain; baseline-ratio fluorescence slope, 10–20 s after thallium; thallium flux rate (normalised fluorescence) at 10 µM; 3,700 compounds, 46% hits; shares compounds with KCC2 mod;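 active = thallium flux rate significantly above the same plate's solvent-only control wells, beyond their mean plus 3 SD; inconclusive = the two replicate wells gave conflicting results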
KCC2 ouabain: KCC2 inhibitors and activators, ouabain retest, confirmation, HEK-KCC2 cells | shares compounds with KCC2 mod | HEK293-KCC2, thallium flux FluoZin2 fluorescence; bidirectional: low = inhibitor, high = activator | raw Tl+ flux slope (below DMSO = inhibition, above = activation) at 10 µM | 3,700 compounds, 48% hits;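 active = thallium flux slope beyond 3 SD from same-plate DMSO control mean in most replicates, usually higher, sometimes lower; inconclusive = repeat tests gave conflicting results; inactive = no significant difference from controls in most replicates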;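 note: slope of initial-normalized fluorescence between seconds 10 and 20 after thallium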
HEK counter2: native HEK Tl+ uptake effects, second counter-screen – HEK cells, counterscreen 2, counter-screen for KCC2 modulator project, confirmation | shares compounds with KCC2 mod | HEK293 parental, thallium flux FluoZin-2 fluorescence slope | thallium flux slope at 10 µM | 3,700 compounds, 33% hits | AID 1718, 2009;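 active = thallium flux slope above the same plate's solvent-control mean plus 3 SD in both duplicate wells; inconclusive = duplicate wells that disagreed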;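 note: run without ouabain in cells lacking the KCC2 cotransporter; slope of fluorescence scaled to its starting value between 10 and 20 s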
Starred values were filed as active, the others as inactive; ? = inconclusive; / = no result given.

SMILES | Efflux pump inh | PHOSPHO1 block | KCC2 mod | Calb FLC | Cardio protect | KCC2 sec1 | KCC2 bumet counter | KCC2 secondary2 | HEK293 Tl flux | KCC2 ouabain | HEK counter2
Cc1c(-n2c(SCC(=O)O)nnc2-c2ccccc2Cl)c(=O)n(-c2ccccc2)n1C | 0 | 2 | 0.046 | ? | 1 | 0.0091 | 0.0054 | 0.032 | 0.0076 | 0.02 | ?
S=c1nc(SCc2ccccc2)[nH]c2ccccc12 | 0 | -10 | 120* | 35 | -3 | 0.019* | 0.098* | 0.1* | 0.11* | 0.095* | 0.1*
CCCc1cc(C(=O)Nc2sc3c(c2C#N)CCC3)no1 | 0 | -9 | 6.2* | 84* | -11 | 0.0078 | 0.024* | 0.029 | 0.018* | ? | 0.016*
O=C1C2CCCN2C(c2ccccc2F)N1c1cccc(Cl)c1 (centres undefined) | 0 | 4 | -3.7* | -16 | 2 | 0.0073 | ? | 0.031 | ? | 0.02 | 0.012
Cc1nn(-c2ccc(F)cc2)c(Cl)c1/C=C(\CCC(=O)O)c1nc2ccccc2s1 | 0 | 38 | -9.4* | 44 | 1 | ? | ? | 0.018* | 0.0059* | 0.0093* | ?
Nc1nc2cc(S(=O)(=O)N3CCOCC3)ccc2o1 | 0 | / | / | / | -6 | / | / | / | / | / | /
Cc1ccc(C)n1NC(=O)c1ccccc1 | 0 | 41 | -5.8* | 2 | 14 | 0.0084 | ? | 0.034 | 0.0079 | 0.022 | 0.011
S=c1[nH]nc(CSCc2ccccc2Cl)n1C1CCCCC1 | / | -118 | 27* | 6 | -4 | 0.0057 | 0.031* | ? | 0.029* | 0.028* | 0.02*
CCc1ccc(Nc2nnc(SC3CCOC3=O)s2)cc1 (centres undefined) | -1 | -33 | -5.3* | -3 | -18 | 0.0064 | ? | 0.023* | 0.0068 | ? | 0.01
C/C(=N/NC(=S)Nc1cccc(C)c1)c1cccc([N+](=O)[O-])c1 | 0 | 1 | 30* | 26 | 3 | 0.0087 | 0.037* | ? | 0.037* | 0.036* | 0.027*
CC/C(=N/Nc1ccccc1)c1cnnc(-c2ccccc2)n1 | 0 | 10 | 2.7* | -17 | -11 | 0.0099 | 0.0056 | 0.033 | 0.0081 | 0.022 | 0.01
COC(=O)c1c(SCC(=O)Nc2ccc(C)c(C)c2)nc(=O)[nH]c1C | 0 | 15 | 0.18 | 1 | 3 | / | / | / | / | / | /
S=c1[nH]nc(COc2ccccc2)n1/N=C/c1ccc(Br)s1 | 0 | 39 | 51* | -4 | -11 | ? | 0.077* | 0.034 | 0.022* | 0.027* | 0.026*
CCC1CCCCN1C(=S)NC(=O)c1ccc(F)c(S(=O)(=O)N2CCOCC2)c1 (centres undefined) | 0 | -4 | 3.2* | 3 | 4 | ? | 0.019* | 0.029 | 0.01* | 0.029* | ?
CCOC(=O)C(CC)/C(C)=N/NC(=O)c1ccc([N+](=O)[O-])cc1 (centres undefined) | 0 | 27 | 0.87 | -6 | 13 | / | / | / | / | / | /
CCc1ccc(NC(=S)N(Cc2cccc(Br)c2)CC2CCC(C(=O)O)CC2)cc1 (centres undefined) | 0 | 14 | -1.9 | -1 | 11 | / | / | / | / | / | /
COCCCNC(=O)c1cc2c(s1)CS(=O)(=O)C2 | -1 | 12 | 0.49 | -3 | 12 | / | / | / | / | / | /
Cc1cc2ccccn2c1C(=S)NC(=O)c1ccccc1 | 0 | -11 | 66* | -4 | 4 | 0.02* | 0.14* | 0.1* | 0.12* | 0.12* | 0.11*
CNS(=O)(=O)c1ccc(NC(=O)c2cc(-c3ccncc3)nc3ccc(Cl)cc23)cc1 | 0 | 43 | / | 6 | -6 | / | / | / | / | / | /
CCn1c(-c2csc3c2CCC(C)C3)n[nH]c1=S (centres undefined) | 0 | -3 | 11* | -50 | -1 | 0.0071 | 0.027* | 0.035 | 0.024* | 0.03* | 0.014*
COCCn1c(-c2ccc(Cl)cc2)nc2c(c(=O)c3ccccc3n2C)c1=O | 0 | -9 | -2.6 | -21 | / | / | / | / | / | / | /
Cc1cc(C(=O)CCC(=O)N2CCN(S(=O)(=O)c3cccs3)CC2)c(C)s1 | 0 | -2 | -5* | -2 | 5 | 0.0061 | 0.004 | ? | ? | 0.016 | 0.0091
Nc1cc(=O)[nH]c(SCC(=O)Nc2ccc(N3CCOCC3)cc2)n1 | 0 | / | / | / | -2 | / | / | / | / | / | /
O=C1CC(c2cc(-c3ccccc3)no2)C1 | 0 | 36 | / | -7 | 3 | / | / | / | / | / | /
Cc1n[nH]c(C)c1S(=O)(=O)N(CC(=O)Nc1ccc2c(c1)OCCO2)c1ccc(C(C)C)cc1 | 0 | 9 | -5.1* | 8 | 1 | ? | ? | 0.032 | 0.0066 | 0.016* | 0.01
CCCc1ccc(OCC(O)CN2CCCC2)cc1 (centres undefined) | 0 | 24 | / | -66 | -3 | / | / | / | / | / | /
O=C(Nc1ccc(N2CCCCC2)cc1)c1cc([N+](=O)[O-])cc([N+](=O)[O-])c1 | 0 | 28 | / | -9 | -3 | / | / | / | / | / | /
O=C(O)CCn1c(SCc2cccc3ccccc23)nc2ccccc21 | 0 | 41 | -8.7* | 22 | 0 | ? | 0.0065 | 0.022* | 0.0066 | 0.016* | 0.0097
O=C(Nc1nc(-c2cccs2)cs1)c1ccc(Cl)s1 | 0 | 2 | 3.1* | -3 | -7 | 0.0085 | 0.015* | 0.028 | 0.0086* | 0.021 | 0.0098

Assay outcomes (PubChem BioAssay)
